Reference: the supplement of paper PMC9117331
Counter-ions that a name gives are not always drawn.

What was measured:
Conditions in all cases: 0.5 µM; time after treatment 48 h; PC9 signalome
PC9 [1] = experiment: AKT reporter activity score (signed KS statistic vs DMSO) (signed KS statistic (-1 to 1)); higher = stronger activation of the pathway reporter relative to DMSO
PC9 [2] = experiment: RAR reporter activity score (signed KS statistic vs DMSO) (signed KS statistic (-1 to 1)); higher = stronger activation of the pathway reporter relative to DMSO
PC9 [3] = experiment: PKC reporter activity score (signed KS statistic vs DMSO) (signed KS statistic (-1 to 1)); higher = stronger activation of the pathway reporter relative to DMSO
PC9 [4] = experiment: PKA reporter activity score (signed KS statistic vs DMSO) (signed KS statistic (-1 to 1)); higher = stronger activation of the pathway reporter relative to DMSO
PC9 [5] = experiment: p38 reporter activity score (signed KS statistic vs DMSO) (signed KS statistic (-1 to 1)); higher = stronger activation of the pathway reporter relative to DMSO
PC9 [6] = experiment: HIF reporter activity score (signed KS statistic vs DMSO) (signed KS statistic (-1 to 1)); higher = stronger activation of the pathway reporter relative to DMSO
PC9 [7] = experiment: ERK reporter activity score (signed KS statistic vs DMSO) (signed KS statistic (-1 to 1)); higher = stronger activation of the pathway reporter relative to DMSO
PC9 [8] = experiment: JNK reporter activity score (signed KS statistic vs DMSO) (signed KS statistic (-1 to 1)); higher = stronger activation of the pathway reporter relative to DMSO
PC9 [9] = experiment: WNT reporter activity score (signed KS statistic vs DMSO) (signed KS statistic (-1 to 1)); higher = stronger activation of the pathway reporter relative to DMSO
PC9 [10] = experiment: NFkB reporter activity score (signed KS statistic vs DMSO) (signed KS statistic (-1 to 1)); higher = stronger activation of the pathway reporter relative to DMSO
PC9 [11] = experiment: YAP/TAZ reporter activity score (signed KS statistic vs DMSO) (signed KS statistic (-1 to 1)); higher = stronger activation of the pathway reporter relative to DMSO

| SMILES | AKT reporter activity score (PC9 [1]) | RAR reporter activity score (PC9 [2]) | PKC reporter activity score (PC9 [3]) | PKA reporter activity score (PC9 [4]) | p38 reporter activity score (PC9 [5]) | HIF reporter activity score (PC9 [6]) | ERK reporter activity score (PC9 [7]) | JNK reporter activity score (PC9 [8]) | WNT reporter activity score (PC9 [9]) | NFkB reporter activity score (PC9 [10]) | YAP/TAZ reporter activity score (PC9 [11]) |
| --- | --- | --- | --- | --- | --- | --- | --- | --- | --- | --- | --- |
| O=C(NCCCNc1nc(Nc2cccc(NC(=O)N3CCCC3)c2)ncc1I)c1cccs1 | -0.261 | -0.0747 | 0.054 | -0.174 | 0.125 | -0.0537 | -0.0698 | -0.102 | -0.101 | 0.0689 | -0.0931 |
| CC(C)NC[C@@H](C(=O)N1CCN(c2ncnc3c2[C@H](C)C[C@H]3O)CC1)c1ccc(Cl)cc1 [Ipatasertib (GDC-0068)] | -0.688 | -0.297 | -0.0598 | 0.241 | -0.0739 | -0.228 | 0.0863 | -0.0989 | 0.0644 | 0.0919 | -0.0823 |
| COc1cccc2c1C(=O)c1c(O)c3c(c(O)c1C2=O)C[C@@](O)(C(C)=O)C[C@@H]3O[C@H]1C[C@H](N)[C@H](O)[C@H](C)O1 [Daunorubicin HCl (Daunomycin HCl)] |  |  |  |  | -0.245 |  | -0.431 | 0.068 | 0.915 | 0.693 |  |
| Cc1[nH]nc2ccc(-c3cncc(OC[C@@H](N)Cc4ccccc4)c3)cc12 | -0.173 | -0.385 | -0.0808 | -0.173 | 0.056 | -0.128 | -0.166 | 0.272 | 0.113 |  | -0.247 |
| C=CC(=O)N1CCC[C@@H](n2nc(-c3ccc(Oc4ccccc4)cc3)c3c(N)ncnc32)C1 | -0.461 | 0.562 |  |  | -0.409 | 0.169 | -0.667 | -0.17 | 0.283 |  | 0.322 |
| CCn1c(-c2nonc2N)nc2c(C#CC(C)(C)O)ncc(OC[C@H]3CCCNC3)c21 | -0.513 | -0.292 | -0.0561 | 0.119 | -0.189 | -0.224 | 0.134 | 0.058 | 0.151 | 0.0699 | -0.0459 |
| Cc1ccc(C(=O)N(CCCN)[C@@H](c2oc3cc(Cl)ccc3c(=O)c2Cc2ccccc2)C(C)C)cc1 |  |  | 0.176 |  | -0.278 | 0.473 | -0.378 | -0.131 |  | 0.169 |  |
| Nc1ncnc2c1c(-c1cnc3[nH]ccc3c1)nn2C1CCCC1 | -0.463 | 0.646 | 0.116 |  | -0.374 | 0.183 | -0.379 | -0.111 | 0.0862 | 0.128 | 0.258 |
| CC(C)CC(=O)Nc1n[nH]c2c1CN(C(=O)C1CCN(C)CC1)C2(C)C | -0.35 | 0.417 |  | -0.15 | -0.296 | 0.227 | -0.107 | -0.179 | 0.117 | 0.167 | 0.244 |
| C[C@@H](Oc1cc(-n2cnc3ccc(CN4CCN(C)CC4)cc32)sc1C(N)=O)c1ccccc1C(F)(F)F | -0.183 | 0.399 |  | 0.141 | 0.183 | 0.347 | -0.139 | 0.0494 | 0.141 | 0.0742 |  |
| CCN1CCN(Cc2ccc(-c3cc4c(N[C@H](C)c5ccccc5)ncnc4[nH]3)cc2)CC1 | -0.376 | 0.505 |  | -0.379 | -0.36 | 0.189 | -0.726 | 0.193 | 0.184 | 0.161 | 0.381 |
| CN1CC[C@H](c2c(O)cc(O)c3c(=O)cc(-c4ccccc4Cl)oc23)[C@H](O)C1 [Flavopiridol hydrochloride] |  |  |  | -0.608 | -0.475 | 0.353 | -0.633 | -0.208 | 0.153 | 0.123 | 0.371 |
| CC(C)n1nc(-c2ccc3oc(N)nc3c2)c2c(N)ncnc21 | -0.075 | 0.0862 | 0.0627 | 0.217 | -0.392 | -0.124 | -0.188 | -0.194 | 0.164 | 0.0979 | 0.144 |
| COc1ccc(-c2ccc3c(N4CCOC[C@@H]4C)nc(N4CCOC[C@@H]4C)nc3n2)cc1CO | -0.0864 | -0.11 | 0.0766 |  | -0.297 | -0.151 | -0.211 | -0.189 | 0.13 | 0.178 | 0.166 |
| COc1ccc(-c2ccc3c(N4CCOCC4)nc(N4C[C@@H](C)O[C@@H](C)C4)nc3n2)cc1CO | -0.124 | -0.302 | -0.0717 | -0.114 | -0.0964 | -0.246 | 0.079 | 0.0459 | 0.0519 | 0.0599 | -0.085 |
| CO[C@H]1C[C@@H]2CC[C@@H](C)[C@@](O)(O2)C(=O)C(=O)N2CCCC[C@H]2C(=O)O[C@H]([C@H](C)C[C@@H]2CC[C@@H](O)[C@H](OC)C2)CC(=O)[C@H](C)/C=C(\C)[C@@H](O)[C@@H](OC)C(=O)[C@H](C)C[C@H](C)/C=C/C=C/C=C/1C [Rapamycin (Sirolimus)] | 0.0788 | -0.291 | -0.0424 | 0.0838 | -0.0405 | -0.242 | 0.0931 | -0.0966 | 0.0535 | 0.0606 | 0.12 |
| Cc1ccc([N+](=O)[O-])cc1S(=O)(=O)N(C)/N=C/c1cnc2ccc(Br)cn12 | -0.252 | 0.101 | 0.105 | -0.347 | -0.118 | 0.178 | -0.147 | 0.157 | 0.207 | 0.0772 | 0.169 |
| C=CC(=O)Nc1ccc2ncnc(Nc3cccc(Br)c3)c2c1 |  |  |  |  | -0.268 | 0.234 | -0.724 |  |  |  | 0.467 |
| C=CC(=O)Nc1cccc(Oc2nc(Nc3ccc(N4CCN(C)CC4)cc3)ncc2Cl)c1 |  | 0.418 | 0.125 |  | -0.271 | 0.164 | -0.662 | 0.152 | 0.124 | 0.166 | 0.333 |
| CN(C)C/C=C/C(=O)Nc1cc2c(Nc3ccc(F)c(Cl)c3)ncnc2cc1O[C@H]1CCOC1 [Afatinib (BIBW2992)] | -0.37 |  | 0.191 |  | 0.229 | 0.0949 | -0.615 | 0.173 | 0.34 | 0.208 | 0.397 |
| CC(C)n1nc(-c2cc3cc(O)ccc3[nH]2)c2c(N)ncnc21 | -0.0564 | -0.222 | -0.0669 | 0.116 | 0.0578 | -0.329 | -0.108 | -0.0693 | 0.0845 | 0.195 | 0.186 |
| C=CC(=O)Nc1cccc(Sc2nc(Nc3ccc(N4CCN(C)CC4)cc3)ncc2Cl)c1 | -0.364 | 0.467 | 0.0576 | -0.418 | -0.318 | 0.106 | -0.698 | 0.15 | 0.172 | 0.174 | 0.338 |
